From PubChem
IL-1B inflam inh – inflammasome signaling inhibition, IL-1 beta readout; activity change, % at 57.5 µM; THP-1 LPS/ATP IL-1B secretion, AlphaLISA, 16 h; hits give low values; 360,000 tested, 4.7% active; in the data active = activity change below about -50%; inconclusive = mostly about -30% to -49%
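Secreted IL-1B measured by AlphaLISA bead assay after 16 h compound exposure of THP-1 cells; compounds (final up to 57.5 uM) added 1 h before LPS (250 ng/mL) and ATP (1.25 mM) stimulation; lower signal means less secretion.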
TDP1 cell CPT – DT40-hTDP1 cell growth loss with CPT; chicken DT40 Tdp1-/-;hTDP1 cells + 20 nM CPT, ATP luminescence, 48 h; Potency, µM (titrated, usually from 46.2 µM), usual class: inhibitors; 420,000 tested, 12% active; note: nearly all actives have a fitted effect of over 55% in size
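Cell growth measured by CellTiter-Glo luminescence after a minimum 48 h, 37 C compound exposure with 20 nM CPT in Tdp1-knockout DT40 cells stably expressing hTDP1, seeded 400/well; qHTS titration format.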
12-LOX inh – ALOX12 (human) lipoxygenase inhibition; P18054; purified 12hLO, xylenol orange hydroperoxide absorbance; Potency, µM (highest dose often 108 µM), hits mostly inhibitors; 580,000 tested, 1.1% active; AID 1671190
Target sequence (P18054 whole entry, looked up): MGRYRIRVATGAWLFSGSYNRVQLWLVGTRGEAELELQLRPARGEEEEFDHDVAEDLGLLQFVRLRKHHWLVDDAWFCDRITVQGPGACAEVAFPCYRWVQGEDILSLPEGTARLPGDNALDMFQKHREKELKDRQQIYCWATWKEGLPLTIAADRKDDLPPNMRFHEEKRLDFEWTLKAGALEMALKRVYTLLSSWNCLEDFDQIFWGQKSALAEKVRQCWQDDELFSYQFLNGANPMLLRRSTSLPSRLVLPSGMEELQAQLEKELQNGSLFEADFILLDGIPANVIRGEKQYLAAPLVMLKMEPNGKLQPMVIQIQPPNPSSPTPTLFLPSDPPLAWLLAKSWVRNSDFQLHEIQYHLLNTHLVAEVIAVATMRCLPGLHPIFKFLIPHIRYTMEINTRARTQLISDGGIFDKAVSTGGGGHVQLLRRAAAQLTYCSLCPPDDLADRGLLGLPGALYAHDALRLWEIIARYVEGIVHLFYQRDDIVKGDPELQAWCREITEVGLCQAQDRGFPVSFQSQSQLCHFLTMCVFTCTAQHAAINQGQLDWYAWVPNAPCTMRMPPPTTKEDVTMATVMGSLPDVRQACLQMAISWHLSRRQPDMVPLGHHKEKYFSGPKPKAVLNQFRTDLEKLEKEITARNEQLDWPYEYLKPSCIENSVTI
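Purified human 12hLO at 150 nM in 25 mM Hepes, 0.01% Triton X-100, pH 7.0, preincubated 15 min at room temperature with compound. Reaction started with 40 uM arachidonic acid, 30 min at room temperature. Hydroperoxide measured by Fe-xylenol orange, 573/405 nm absorbance ratio.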
HT1080NT lethal – kills 2HG-producing HT-1080-NT fibrosarcoma cells. HT-1080-NT fibrosarcoma viability, CellTiter-Glo ATP luminescence, 48 h. Potency, µM (doses to about 46.1 µM), most hits filed as cytotoxic. 360,000 tested, 1.6% active. AID 686970;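 note: NT is the 2HG producing partner of a matched IDH1 knockdown line; nearly all actives have a fitted effect of over 55% in size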
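750 cells/well, RPMI + 5% FBS; 2 h settle, compound pin-transfer, 48 h at 37 degrees C. CellTiter-Glo 10 min RT, luminescence. Normalized to DMSO and media-only wells.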
TDP1 cell noCPT – qHTS for Inhibitors of human tyrosyl-DNA phosphodiesterase 1 (TDP1): qHTS in cells in absence of CPT; DT40 Tdp1-/- hTDP1 cells, no CPT, ATP luminescence, 48 h; 420,000 tested, 15% active; Potency, µM (series often up to 46.2 µM), hits mostly inhibitors; note: nearly all actives have a fitted effect of over 55% in size
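Stably hTDP1-transfected Tdp1-null chicken DT40 cells were treated with library compounds minus camptothecin and grown for at least 48 hr at 37 °C, after which cellular ATP was quantified by luminescence.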
HT1080 IDH1KD tx – toxicity to HT-1080 IDH1 knockdown cells (counter line); HT-1080 IDH1 knockdown viability, ATP luminescence, 48 h; Potency, µM (highest dose often 46.1 µM), hits mostly cytotoxic; 360,000 tested, 2% active; AID 686971
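In this qHTS, HT-1080 cells depleted of IDH1 are exposed for 48 h at 37 °C to compound titrations. Toxicity is scored from CellTiter-Glo luminescence, with DMSO as full viability and medium alone as none.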
Numbers stand for hits; [ ] = another dose, or the depositor's remark. Only a selection was taken, and hits are over-represented in it overall. Unless noted, calls come from the whole dose curve; as a rule, active = well fitted curve in the direction sought with a large enough effect; inconclusive = small, poorly fitted or top-dose-only effect, or another doubt; inactive = no such curve, though single readings can be large; an effect the other way counts as inactive or inconclusive.

How did O=C(COc1ccccc1Cl)N1CCC(c2nc3ccccc3o2)CC1 do in these assays?
12-LOX inh: inactive

What do the screens show for `O=C(Cc1sc(Nc2ccccc2)nc1-c1ccccc1)NCc1ccccc1`?
IL-1B inflam inh: -68; TDP1 cell CPT: 16µM; 12-LOX inh: inactive; HT1080NT lethal: inconclusive; TDP1 cell noCPT: inconclusive; HT1080 IDH1KD tx: inconclusive

Results for COc1ccc(C(=O)c2sc(Nc3cccc(C)c3)nc2N)cc1OC ?
12-LOX inh: inactive

Results for CC/C=C\CCOC(=O)CC ?
12-LOX inh: inactive

What do the screens show for `CN(Cc1ccccc1)C(=O)CSc1nc2c(c(C(F)(F)F)n1)CCc1ccccc1-2`?
IL-1B inflam inh: inconclusive; TDP1 cell CPT: 29µM; 12-LOX inh: inconclusive; HT1080NT lethal: inactive; TDP1 cell noCPT: inconclusive; HT1080 IDH1KD tx: inactive

Results for COc1ccc(NC(=O)Cn2nc3n(c2=O)CCCC3)cc1 ?
12-LOX inh: inactive

How did CC[C@@]12C(=O)N(c3cccc(Br)c3)C(=O)N1[C@H](c1ccc(Cl)cc1)[C@@H]1C(=O)N(C3CCCCC3)C(=O)[C@@H]12 do in these assays?
IL-1B inflam inh: inconclusive; TDP1 cell CPT: inconclusive; 12-LOX inh: inactive; HT1080NT lethal: inactive; TDP1 cell noCPT: inconclusive; HT1080 IDH1KD tx: inactive

How did COc1ccc(C2(c3ccc(OC)cc3)NC(=O)N(CC(=O)Nc3cc(C)ccc3OC)C2=O)cc1 do in these assays?
IL-1B inflam inh: inactive; TDP1 cell CPT: 18µM; 12-LOX inh: inactive; HT1080NT lethal: inactive; TDP1 cell noCPT: inconclusive; HT1080 IDH1KD tx: inconclusive

How did O=[N+]([O-])c1ccc(/C=C/c2ccc([N+](=O)[O-])cc2)cc1 do in these assays?
12-LOX inh: inactive

What do the screens show for `COC(=O)[C@@]1(Cc2ccc(F)cc2)[C@H]2c3cc(C(=O)N4CCCC4)n(Cc4ccc(S(C)(=O)=O)cc4)c3C[C@H]2CN1C(=O)c1ccccc1`?
IL-1B inflam inh: inactive; TDP1 cell CPT: inconclusive; 12-LOX inh: inactive; HT1080NT lethal: inactive; TDP1 cell noCPT: 18µM; HT1080 IDH1KD tx: inconclusive

What do the screens show for `COc1ccc(N2C(=O)CSC23CCC(C(C)(C)C)CC3)cc1` (stereo not drawn)?
IL-1B inflam inh: inactive; TDP1 cell CPT: inconclusive; 12-LOX inh: inactive; HT1080NT lethal: inactive; TDP1 cell noCPT: 18µM; HT1080 IDH1KD tx: inactive

How did NCC(c1ccc(Cl)cc1Cl)c1c[nH]c2ccccc12 (stereo not drawn) do in these assays?
IL-1B inflam inh: -88; TDP1 cell CPT: 18µM; 12-LOX inh: inconclusive; HT1080NT lethal: inconclusive; TDP1 cell noCPT: 23µM; HT1080 IDH1KD tx: inconclusive

Results for COc1ccc(/C=C/C(=O)NCc2cn(C)nc2C)cc1COc1ccc(Br)cc1 ?
IL-1B inflam inh: inconclusive; TDP1 cell CPT: inactive; 12-LOX inh: inactive; HT1080NT lethal: inactive; TDP1 cell noCPT: inactive; HT1080 IDH1KD tx: inconclusive

What do the screens show for `COc1cccc(NS(=O)(=O)c2ccc3c(c2)N(C(C)=O)CCO3)c1`?
IL-1B inflam inh: inactive; TDP1 cell CPT: inconclusive; 12-LOX inh: inactive; HT1080NT lethal: inactive; TDP1 cell noCPT: inactive; HT1080 IDH1KD tx: inactive

Results for Cc1[nH]c(=S)c(C#N)c(C)c1C(=O)Nc1ccccc1 ?
IL-1B inflam inh: inactive; TDP1 cell CPT: inactive; 12-LOX inh: 25µM; HT1080NT lethal: inactive; TDP1 cell noCPT: inactive; HT1080 IDH1KD tx: inactive

How did CC(C)c1ccc(NC(=S)NNC(=O)C2CC2)cc1 do in these assays?
IL-1B inflam inh: inactive; TDP1 cell CPT: inactive; 12-LOX inh: inactive; HT1080NT lethal: inactive; TDP1 cell noCPT: inactive; HT1080 IDH1KD tx: inactive

What do the screens show for `COc1c(Cl)cc(C(=O)Nc2ccccc2-c2ccccc2)cc1Cl`?
IL-1B inflam inh: inconclusive; TDP1 cell CPT: inconclusive; 12-LOX inh: inactive; HT1080NT lethal: inactive; TDP1 cell noCPT: 29µM; HT1080 IDH1KD tx: inactive

How did Cc1ccc(CS(=O)(=O)c2ccc(C(=O)N3CCN(c4ccccn4)CC3)cc2[N+](=O)[O-])cc1 do in these assays?
IL-1B inflam inh: inconclusive; TDP1 cell CPT: 9.2µM; 12-LOX inh: inactive; HT1080NT lethal: inconclusive; TDP1 cell noCPT: 26µM; HT1080 IDH1KD tx: inconclusive

How did CC(=O)NC1(C)CCN(Cc2cccc(-c3ccc4c(ccn4C)c3)c2)C1 (stereo not drawn) do in these assays?
12-LOX inh: 32µM

What do the screens show for `CCOC(=O)c1ccc(S(=O)(=O)N2CCC(C(=O)N3CCN(c4ccccc4OC)CC3)CC2)cc1`?
IL-1B inflam inh: -85; TDP1 cell CPT: inconclusive; 12-LOX inh: inactive; HT1080NT lethal: inconclusive; TDP1 cell noCPT: inactive; HT1080 IDH1KD tx: inconclusive

How did CC1CCC(C(C)C)C(OC(=O)COC(=O)c2c(F)cccc2Cl)C1 (stereo not drawn) do in these assays?
12-LOX inh: inactive

How did Cc1cccc(NS(=O)(=O)c2cc(OCC(N)=O)c(C)cc2Cl)c1 do in these assays?
IL-1B inflam inh: inactive; TDP1 cell CPT: inactive; 12-LOX inh: inactive; HT1080NT lethal: inactive; TDP1 cell noCPT: inconclusive; HT1080 IDH1KD tx: inactive

What do the screens show for `O=C(Nc1ncc(S(=O)(=O)c2ccc([N+](=O)[O-])cc2)s1)c1cccnc1`?
IL-1B inflam inh: inconclusive; TDP1 cell CPT: 5.8µM; 12-LOX inh: inactive; HT1080NT lethal: inconclusive; TDP1 cell noCPT: 18.4µM; HT1080 IDH1KD tx: 23.1µM

How did CC(=O)CCc1c(C)c2cccc(C)c2[nH]c1=O do in these assays?
IL-1B inflam inh: inactive; TDP1 cell CPT: 18.4µM; 12-LOX inh: inactive; HT1080NT lethal: inconclusive; TDP1 cell noCPT: inconclusive; HT1080 IDH1KD tx: inactive

Results for CC(C)c1ccc(CNC(C)c2ccc(S(C)(=O)=O)cc2)cc1 (stereo not drawn) ?
12-LOX inh: inactive

What do the screens show for `COc1ccccc1CNC(=O)C(C)Sc1nc2cc(Cl)ccc2n1C` (stereo not drawn)?
12-LOX inh: inactive

What do the screens show for `CCc1ccc(-n2c(=O)c3ccccc3n(CC(=O)C(C)(C)C)c2=O)cc1`?
IL-1B inflam inh: inactive; TDP1 cell CPT: inconclusive; 12-LOX inh: inactive; HT1080NT lethal: inactive; TDP1 cell noCPT: 18µM; HT1080 IDH1KD tx: inactive
